KCNH2 3.1 inh – qHTS for Inhibitors of KCHN2 3.1: Mutant qHTS; activity change, % (tested at about 1.8 µM); U2OS KCNH2 3.1, thallium flux FluxOr; active compounds read low; AID 720553, 2013; hit rate 0.95% among 340,000; Potassium voltage-gated channel subfamily H member 2, brain isoform KCNH2 3.1 (human);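 active = maximum activity change below -70%; inconclusive = maximum activity change from -70% to -50%; inactive = maximum activity change above -50%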;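 note: thallium influx rate constant from kinetic fluorescence after stimulation buffer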
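We transduce U2OS cells with the mutant 3.1 virus, culture them overnight, load FluxOr with Red40 quencher for 45 min, then add stimulation buffer and read kinetically for 2 min to derive a normalized rate constant.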
TRPML1 ag – qHTS for Agonists of the Human Mucolipin Transient Receptor Potential 1 (TRPML1); activation, % (no concentration beside the values); TRPML1-expressing cells, Ca2+ dye fluorescence, FDSS; AID 624414, 2012; hit rate 0.12% among 410,000; in the data active = activation above about 50%; inconclusive = mostly about 30% to 49%
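Tetracycline-induced TRPML1-DL cells are seeded and incubated overnight before loading with a no-wash Ca2+ dye and quencher. Agonist activity is taken from the 110 s fluorescence read following compound pin-transfer on an FDSS, before EC80 54-4 challenge.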
KCNH2 WT inh – qHTS for Inhibitors of KCHN2 3.1: Wildtype qHTS. U2OS, BacMam KCNH2, thallium flux FluxOr; active compounds read low. activity change, % at 1.84 µM. hit rate 0.37% among 340,000. Voltage-gated inwardly rectifying potassium channel KCNH2 (Homo sapiens), Q12809;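 active = maximum activity change below -70%; inconclusive = maximum activity change between -70% and -50%; inactive = maximum activity change above -50%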
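U2OS cells transduced with wild-type KCNH2 virus are loaded with FluxOr dye for 45 min, and thallium flux is measured in kinetic reads before and after stimulation buffer. Rate constants are normalized to DMSO controls.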
TRPML1 inh – qHTS for Inhibitors of the Human Mucolipin Transient Receptor Potential 1 (TRPML1) | Mucolipin-1 (Homo sapiens), Q9GZU1 | TRPML1-inducible cells, Ca2+ dye fluorescence, FDSS; active compounds read low; inhibition of EC80 agonist-evoked calcium signal | activity change, negative = inhibition, % (concentration not given with the values) | hit rate 0.02% among 390,000 | AID 624415, 2012; in the data active = activity change below about -50%; inconclusive = between about -30% and that limit;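 note: stimulus is agonist 54-4 at its EC80 concentration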
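TRPML1-DL cells, Tet-induced overnight (~16 h, 37 °C) at 1,500 cells/well, were loaded with Ca8 no-wash dye plus quencher for 45-90 min at room temperature. Compounds were pinned during FDSS kinetic reading; agonist 54-4 at EC80 (4 uM final) then added.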
TRHR enhancer – qHTS for Small Molecule Agonists and Allosteric Enhancers of Human TRH Receptor: Primary Screen for Enhancers. Thyrotropin-releasing hormone receptor (Homo sapiens), P34981. TRHR cells, fluo-8 calcium fluorescence, EC20 TRH enhancement. enhancement, % at 2 µM. hit rate 0.66% among 360,000. AID 493056, 2011; in the data active = enhancement above about 30%
Target sequence (P34981 whole entry, looked up): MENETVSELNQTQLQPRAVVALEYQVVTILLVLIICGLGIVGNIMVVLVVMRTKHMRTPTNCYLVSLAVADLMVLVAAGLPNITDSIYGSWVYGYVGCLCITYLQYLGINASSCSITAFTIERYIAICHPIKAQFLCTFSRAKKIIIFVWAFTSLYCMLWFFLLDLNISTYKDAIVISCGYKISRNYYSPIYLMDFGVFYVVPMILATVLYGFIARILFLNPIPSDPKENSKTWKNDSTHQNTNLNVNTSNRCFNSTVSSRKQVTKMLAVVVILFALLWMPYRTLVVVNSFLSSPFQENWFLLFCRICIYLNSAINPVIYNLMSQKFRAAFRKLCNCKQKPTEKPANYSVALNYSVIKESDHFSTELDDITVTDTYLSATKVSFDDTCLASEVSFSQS
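TRHR-expressing cells loaded with fluo-8 calcium dye were read kinetically (ex 480/em 530) during compound addition, then stimulated with an EC20 of TRH (10 nM final). Enhancement of the Gq-mediated intracellular calcium response was scored.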
TRHR agonist – qHTS for Small Molecule Agonists and Allosteric Enhancers of Human TRH Receptor: Primary Screen for Agonists. TRHR cells, calcium flux fluo-8, FDSS agonist mode. hit rate 0.18% among 360,000. activation, % at 2 µM. AID 493084, 2011. Thyrotropin-releasing hormone receptor (Homo sapiens), P34981; in the data active = activation above about 30%
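TRHR-expressing cells loaded with fluo-8 calcium dye; 23 nL library compound pin-transferred, kinetic FDSS fluorescence (Ex 480/Em 530) recorded about 180 s for agonist-induced calcium release, before a 10 nM TRH EC20 addition for potentiator mode.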
Of the large screens only hits and unclear results are named; the others gave an inactive call. Compounds with a hit are over-represented: about 1.7% of the library has one in this group of screens.

Cc1ccc(C(=O)NNC(=S)NC(=O)c2ccc(Cl)cc2Cl)cc1	TRPML1 ag 72, TRHR agonist 32
CCO[C@H]1OC(C(=O)N2CCN(Cc3ccc4c(c3)OCO4)CC2)=C[C@@H](C2CCCCC2)[C@@H]1CCCO	TRHR enhancer 37.7 (no result: KCNH2 3.1 inh, KCNH2 WT inh)
Cc1[nH]c2ccc(C(=O)NCCN3CCOCC3)cc2c1C	KCNH2 3.1 inh -100
Cc1ccc(C(=O)c2cn(Cc3ccccc3C)c3nc(C)ccc3c2=O)cc1	none (no result: KCNH2 3.1 inh, KCNH2 WT inh)
O=C(CCCOc1ccc(Cl)cc1Cl)N/N=C/c1ccc(Cl)cc1	none
CCOC(=O)C1(Cc2cccc(OC)c2)CCN(Cc2cccc(O)c2)CC1	none
COc1ccccc1N1CCN(C(=O)CC(NC(=O)c2ccccc2Cl)c2ccccc2)CC1 (centres undefined)	none
COc1ccc(C2CC(c3ccc(Br)cc3)=NN2C(=O)CN2CCCC2)cc1 (centres undefined)	KCNH2 3.1 inh -83
CCOC(=O)c1ccc(-c2ccc(/C=C(\C#N)c3nc4ccc(C)cc4[nH]3)o2)cc1	TRPML1 ag 51, TRHR agonist 120 (no result: KCNH2 3.1 inh, KCNH2 WT inh)
O=C(Nc1cccc(NC(=O)c2ccc(-c3ccc(Br)cc3)o2)c1)c1ccccc1	KCNH2 3.1 inh -94
OC(CN1CC=C(/C=C/c2ccc(Br)cc2)CC1)c1ccccc1 (centres undefined)	KCNH2 3.1 inh -92.7
CCOC(=O)c1ccc(-c2ccc(/C=C(\C#N)C(=O)Nc3cccc(C)c3)o2)cc1	none (no result: KCNH2 3.1 inh, KCNH2 WT inh)
Cc1ccc(SCC(Cc2ccccc2)N2CCN(CC(C)C)CCC2=O)cc1 (centres undefined)	none (no result: KCNH2 3.1 inh, KCNH2 WT inh, TRHR enhancer, TRHR agonist)
Cc1cccc(C(=O)NCC(=O)OCC(=O)c2ccc3ccccc3c2)c1	none (no result: KCNH2 3.1 inh, KCNH2 WT inh, TRPML1 inh, TRHR enhancer, TRHR agonist)
Cc1ccc(C(=O)C(C)[n+]2cccc(C(N)=O)c2)cc1 (centres undefined)	none
Cc1ccc(-c2csc(N3CCN(CCCn4c(-c5ccncc5)nc5ccccc54)CC3)n2)cc1	none
Cc1ccccc1-c1nc(SCc2cccnc2)c2c(=O)n(C)c(=O)n(C)c2n1	KCNH2 WT inh -256
CN(C)S(=O)(=O)c1cccc(NC(=O)COC(=O)CCOc2ccccc2)c1	TRHR enhancer 33
Cc1[nH]n(-c2ccccc2)c(=O)c1N=Nc1ccc(F)cc1	KCNH2 3.1 inh -79
Cc1ccc(Nc2nnc(-c3cc4c(ccc5ccccc54)oc3=O)s2)cc1	none (no result: KCNH2 3.1 inh, KCNH2 WT inh)
COc1ccc(N2CC(C(=O)Nc3nnc(SCC(=O)NCC4CCCO4)s3)CC2=O)cc1 (centres undefined)	KCNH2 3.1 inh -197, KCNH2 WT inh -128 (no result: TRHR enhancer, TRHR agonist)
O=C1NC(=Nc2ccccc2Cl)S/C1=C\c1cc([N+](=O)[O-])ccc1O	none
O=C(CSc1nc2c(oc3ccccc32)c(=O)n1CC1CCCO1)NCc1ccccc1 (centres undefined)	none
O=C(CSc1nc2ccccc2c(=O)n1Cc1ccco1)Nc1cccc(O)c1	none
CCOc1cc(CNC(=O)c2ccc(NC(=O)c3nsc4ccccc34)cc2)ccc1OC	none (no result: KCNH2 3.1 inh, KCNH2 WT inh)
CCCN1CCC(=O)N([C@H](CSc2ccc(OC)cc2)Cc2ccccc2)CC1	KCNH2 3.1 inh -101
Cc1ccc(CN2CCN(CC(=O)N=Nc3c(O)[nH]c4ccccc34)CC2)cc1	KCNH2 3.1 inh -72, KCNH2 WT inh inconclusive
CC(=O)Nc1ccc(SCC(CC(C)C)N2CCN(CCc3ccccc3)CCC2=O)cc1 (centres undefined)	none (no result: KCNH2 3.1 inh, KCNH2 WT inh, TRHR enhancer, TRHR agonist)
CN(C(=O)COC(=O)c1c2c(nc3ccccc13)/C(=C/c1cccc([N+](=O)[O-])c1)CCC2)C1CCS(=O)(=O)C1 (centres undefined)	none
CS(=O)(=O)c1ccc(Cl)c(NC(=O)CSc2nc3ccccc3c(=O)n2Cc2ccco2)c1	KCNH2 3.1 inh -98
COC(=O)c1cc(NC(=O)Cn2c(=O)oc3ccccc32)cc(C(=O)OC)c1	none
O=C(Nc1cc(C(F)(F)F)ccc1-n1cncn1)c1cn2ccccc2n1	KCNH2 3.1 inh -207, KCNH2 WT inh -152 (no result: TRHR enhancer, TRHR agonist)
O=C1OCCN1CCNCc1cn(-c2ccc(F)cc2)nc1-c1ccccc1Cl	KCNH2 WT inh -149.9
CCN(C[C@H]1N[C@@](Cc2ccccc2)(C(=O)OC)[C@H]2C(=O)N(C)C(=O)[C@@H]12)S(=O)(=O)c1ccc(-c2ccccc2)cc1	none (no result: TRHR enhancer, TRHR agonist)
COc1ccc(-c2ccc(F)cc2)cc1C1C2C=CCC(C)C2C(=O)N1Cc1ccccc1 (centres undefined)	none (no result: KCNH2 3.1 inh, KCNH2 WT inh, TRHR enhancer, TRHR agonist)
CC(C)(C)c1nc2scc(-c3ccc(Cl)cc3)c2c(=O)o1	KCNH2 3.1 inh -82
Cc1ccc(-c2[nH]ncc2CNCc2ccccc2)cc1	none (no result: KCNH2 3.1 inh, KCNH2 WT inh, TRPML1 inh, TRHR enhancer, TRHR agonist)
O=S(=O)(c1ccc2c(c1)OCCO2)N1CCN(S(=O)(=O)c2ccc3nc(Cl)c(Cl)nc3c2)CC1	none (no result: KCNH2 3.1 inh, TRPML1 ag, KCNH2 WT inh, TRPML1 inh)
O=C1C=C(N(CCO)Cc2ccccc2)c2ccccc2C1=O	TRHR enhancer 39
O=C(NCc1ccncc1)c1ccc(S(=O)(=O)Nc2ccccc2)cc1	none
C/C(=N\NC(N)=O)C1(C)CCCCC1	TRHR enhancer 35
CC(C)c1ccc(NC(=O)CSc2n[nH]c(=O)n2Cc2ccco2)cc1	KCNH2 3.1 inh -88
Fc1cccc(-c2cc3nc4c(c(N5CCOCC5)n3n2)CCCC4)c1	none
CCOc1ccc(NCc2cccn2-c2nnc(N3CCC(C(=O)NCCCN4CCCCC4C)CC3)s2)cc1 (centres undefined)	none
CC(C)COc1ccc(C(=O)Nc2scc(-c3ccc(Br)cc3)c2C(=O)OC(C)C)cc1	TRHR enhancer 31 (no result: KCNH2 3.1 inh, KCNH2 WT inh)
CN(CC(=O)Nc1ccc(F)cc1)C(=O)COC(=O)/C=C/c1ccccc1[N+](=O)[O-]	none
CCN(CC(=O)Nc1c(F)cccc1F)C(=O)c1ccc2c(c1)OCO2	none
O=C(Nc1cccnc1)c1ccc2snnc2c1	KCNH2 3.1 inh -125, KCNH2 WT inh -151
OC(CN1CCN(C(c2ccccc2)c2ccccc2)CC1)c1ccc(Br)cc1 (centres undefined)	KCNH2 3.1 inh -103.9, KCNH2 WT inh -103.1
O=C(N1CCCCC1)N1CCN(S(=O)(=O)c2ccccc2)CC1	none
O=C(OCc1c(-c2ccccc2)ncc2ccccc12)c1cccc(Br)c1	none
CC(C)CNC(=O)COC(=O)c1cc(S(=O)(=O)N2CCCCC2)ccc1N1CCOCC1	TRHR enhancer 32
CCC(C)CNC(=O)c1[nH]c(C(F)(F)F)nc1-c1ccccc1 (centres undefined)	none (no result: KCNH2 3.1 inh, KCNH2 WT inh, TRPML1 inh, TRHR enhancer, TRHR agonist)

Bioassay records as filed in PubChem.
